{"source": "PubChem BioAssay (NCATS)", "note": "Records with an inconclusive call do not appear. A number with no mark means an inactive call. The call rests on the fitted dose curve; in most records, active means well fitted curve in the direction sought with a large enough effect; inconclusive means small, poorly fitted or top-dose-only effect, or another doubt; inactive means no such curve, though single readings can be large; an effect the other way counts as inactive or inconclusive.", "data": [{"experiment": "Cell Viability - LYMP1-003 - Assay at 40 hr (AID 964); further: on the % scale 0 is the no-effect control and ±100 the full control effect; nearly all actives have a fitted effect of over 60% in size", "conditions": "LYMP1-003 lymphoblastoid viability; series mostly up to 92.2 µM; activity change, negative = cytotoxic: at the top concentration", "summary_of_the_method": "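Cells were seeded at 2500 per well and incubated 5 hr at 37 C. Compounds were added across a concentration series and left 40 hr at 37 C. CellTiter-Glo was added for 30 min at room temperature before luminescence reading.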", "units": {"activity change, negative = cytotoxic": "%"}, "values": [{"smiles": "CCN(C(=O)N(CC)c1ccccc1)c1ccccc1", "activity change, negative = cytotoxic": -4.79}, {"smiles": "CCNc1cc(O)ccc1C", "activity change, negative = cytotoxic": -9.36}, {"smiles": "Cc1ccc(C(=O)O)cc1", "activity change, negative = cytotoxic": -5.17}, {"smiles": "C=Cc1ccccn1", "activity change, negative = cytotoxic": -7.51}, {"smiles": "CC(C)C(C)C", "activity change, negative = cytotoxic": -12.6}, {"smiles": "CCCCC(=O)N(C)C", "activity change, negative = cytotoxic": -3.44}, {"smiles": "O=C1OC(=O)c2c(Br)c(Br)c(Br)c(Br)c21", "activity change, negative = cytotoxic": -1.66}, {"smiles": "Cc1cccc2sc(N)nc12", "activity change, negative = cytotoxic": -2.34}, {"smiles": "CN(C)c1cccc(O)c1", "activity change, negative = cytotoxic": -8.89}, {"smiles": "BrC(Br)C(Br)Br", "activity change, negative = cytotoxic": -2.82}, {"smiles": "CC(=O)c1ccccn1", "activity change, negative = cytotoxic": -16.2}, {"smiles": "CC(N)CN", "note": "(stereo not drawn)", "activity change, negative = cytotoxic": -4.94}, {"smiles": "OC1CCCC1", "activity change, negative = cytotoxic": 6.78}, {"smiles": "Cc1ccc(N(C)C)cc1", "activity change, negative = cytotoxic": -15.4}, {"smiles": "OCCO", "activity change, negative = cytotoxic": 4}, {"smiles": "Cc1ccc2nc(-c3ccc(N)cc3)sc2c1S(=O)(=O)O", "activity change, negative = cytotoxic": -12.8}, {"smiles": "CCOC(=O)OCC", "activity change, negative = cytotoxic": -4.72}, {"smiles": "ClCCl", "activity change, negative = cytotoxic": 0.991}, {"smiles": "CN(C)CCCCl", "activity change, negative = cytotoxic": -10.5}, {"smiles": "CC(=O)c1cccc([N+](=O)[O-])c1", "activity change, negative = cytotoxic": -13.2}, {"smiles": "O=C(O)c1ccccc1Cl", "activity change, negative = cytotoxic": 1.92}, {"smiles": "CSCCC=O", "activity change, negative = cytotoxic": -5.97}, {"smiles": "C=C(C)OC(C)=O", "activity change, negative = cytotoxic": -5.76}, {"smiles": "C1CCCC1", "activity change, negative = cytotoxic": -0.722}, {"smiles": "CCCCCCCCC/C=C/CC1CC(=O)OC1=O", "note": "(stereo not drawn)", "activity change, negative = cytotoxic": -1.5}, {"smiles": "Cc1cc(C)cc(O)c1", "activity change, negative = cytotoxic": -15.9}, {"smiles": "CCC(O)C(C)(C)C", "note": "(stereo not drawn)", "activity change, negative = cytotoxic": 4}, {"smiles": "CCCCCCCCC", "activity change, negative = cytotoxic": -2.66}, {"smiles": "CCCCCCCCCCCCC1CO1", "note": "(stereo not drawn)", "activity change, negative = cytotoxic": -3.82}, {"smiles": "Clc1ccc(Cl)c(Cl)c1Cl", "activity change, negative = cytotoxic": -13.7}, {"smiles": "CC/C=C/C#N", "activity change, negative = cytotoxic": -5.04}, {"smiles": "Cc1ccc(C(C)(C)C)cc1", "activity change, negative = cytotoxic": -3}, {"smiles": "O=Cc1cccc(Br)c1", "activity change, negative = cytotoxic": -4.12}, {"smiles": "Cc1ccc(C)c(N)c1", "activity change, negative = cytotoxic": 3.42}, {"smiles": "CC(C)c1ccccc1", "activity change, negative = cytotoxic": 2.57}]}, {"experiment": "Cell Viability - LYMP2-003 (AID 965);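 further: 0% = DMSO only and full effect = 92 µM tetraoctylammonium bromide; nearly all actives have a fitted effect of over 50% in size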", "conditions": "LYMP2-003 lymphoblastoid cell viability; series mostly up to 92.2 µM; activity change, negative = cytotoxicity: at the top concentration", "summary_of_the_method": "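Human lymphoblastoid cells (2500/well) were pre-incubated 5 hr at 37 C, then exposed to compounds over a concentration range for 24 hr at 37 C. Intracellular ATP was read by CellTiter-Glo luminescence; AC50 came from Hill-equation fits.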", "units": {"activity change, negative = cytotoxicity": "%"}, "values": [{"smiles": "CCN(C(=O)N(CC)c1ccccc1)c1ccccc1", "activity change, negative = cytotoxicity": -9.95}, {"smiles": "Cc1ccc(C(=O)O)cc1", "activity change, negative = cytotoxicity": 23.4}, {"smiles": "C=Cc1ccccn1", "activity change, negative = cytotoxicity": 8.06}, {"smiles": "CC(C)C(C)C", "activity change, negative = cytotoxicity": 9.21}, {"smiles": "CCCCC(=O)N(C)C", "activity change, negative = cytotoxicity": -0.856}, {"smiles": "Nc1cc(S(=O)(=O)O)ccc1O", "activity change, negative = cytotoxicity": 13}, {"smiles": "O=C1OC(=O)c2c(Br)c(Br)c(Br)c(Br)c21", "activity change, negative = cytotoxicity": 13}, {"smiles": "Cc1cccc2sc(N)nc12", "activity change, negative = cytotoxicity": 10.5}, {"smiles": "CN(C)c1cccc(O)c1", "activity change, negative = cytotoxicity": -2.56}, {"smiles": "BrC(Br)C(Br)Br", "activity change, negative = cytotoxicity": 7.62}, {"smiles": "CC(=O)c1ccccn1", "activity change, negative = cytotoxicity": 23.6}, {"smiles": "O=P(O)(OCc1ccccc1)OCc1ccccc1", "activity change, negative = cytotoxicity": 15.8}, {"smiles": "CC(N)CN", "note": "(stereo not drawn)", "activity change, negative = cytotoxicity": 26.6}, {"smiles": "OC1CCCC1", "activity change, negative = cytotoxicity": 4.85}, {"smiles": "Cc1ccc(N(C)C)cc1", "activity change, negative = cytotoxicity": -3.12}, {"smiles": "OCCO", "activity change, negative = cytotoxicity": 14.8}, {"smiles": "Cc1ccc2nc(-c3ccc(N)cc3)sc2c1S(=O)(=O)O", "activity change, negative = cytotoxicity": 1.23}, {"smiles": "CCOC(=O)OCC", "activity change, negative = cytotoxicity": 1.47}, {"smiles": "Nc1cccc(C(F)(F)F)c1", "activity change, negative = cytotoxicity": 17.3}, {"smiles": "ClCCl", "activity change, negative = cytotoxicity": 8.08}, {"smiles": "CN(C)CCCCl", "activity change, negative = cytotoxicity": 11.6}, {"smiles": "CC(=O)c1cccc([N+](=O)[O-])c1", "activity change, negative = cytotoxicity": 22.5}, {"smiles": "O=C(O)c1ccccc1Cl", "activity change, negative = cytotoxicity": 9.34}, {"smiles": "CSCCC=O", "activity change, negative = cytotoxicity": 6.71}, {"smiles": "C=C(C)OC(C)=O", "activity change, negative = cytotoxicity": 10.1}, {"smiles": "C1CCCC1", "activity change, negative = cytotoxicity": 24.6}, {"smiles": "CCCCCCCCC/C=C/CC1CC(=O)OC1=O", "note": "(stereo not drawn)", "activity change, negative = cytotoxicity": 19.7}, {"smiles": "Cc1cc(C)cc(O)c1", "activity change, negative = cytotoxicity": 16.9}, {"smiles": "CCC(O)C(C)(C)C", "note": "(stereo not drawn)", "activity change, negative = cytotoxicity": 19.8}, {"smiles": "CCCCCCCCC", "activity change, negative = cytotoxicity": 28.7}, {"smiles": "CCCCCCCCCCCCC1CO1", "note": "(stereo not drawn)", "activity change, negative = cytotoxicity": 12.1}, {"smiles": "CC(=O)c1nccs1", "activity change, negative = cytotoxicity": 17.9}, {"smiles": "Clc1ccc(Cl)c(Cl)c1Cl", "activity change, negative = cytotoxicity": 21.7}, {"smiles": "NC(=S)NNC(N)=S", "activity change, negative = cytotoxicity": 2.16}, {"smiles": "Cc1ccc(C(C)(C)C)cc1", "activity change, negative = cytotoxicity": 8.2}, {"smiles": "O=Cc1cccc(Br)c1", "activity change, negative = cytotoxicity": 14.9}, {"smiles": "Cc1ccc(C)c(N)c1", "activity change, negative = cytotoxicity": 9.29}, {"smiles": "CC(C)c1ccccc1", "activity change, negative = cytotoxicity": 15.5}]}]}
